miR-122 inh – miR-122 sensor activation; Huh7 psiCHECK-miR122 Renilla luciferase sensor, 48 h; activation, % at 12.5 µM; 0.14% of 340,000 active;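 active means mean activation of 30% or more, with every replicate also reaching 30%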;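 further: 0% = median of neutral control wells and 100% = median of positive control wells; higher luciferase signal means stronger suppression of miR-122 activity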
An asterisk follows results filed as active. The sample as a whole holds a higher share of hits than the screen did.

SMILES | miR-122 inh
COc1cccc(-c2ccc3c(c2)O[C@@H](CN(C)CC2CC2)[C@@H](C)CN([C@@H](C)CO)S3(=O)=O)c1 | 4.2
O=C(Nc1ccc(Cn2cccn2)cc1)c1ccc(COc2ccccc2Br)cc1 | 31.5*
COc1ccc(-c2cnc3c(c2)C(=O)N([C@@H](C)CO)C[C@H](C)[C@@H](CN(C)C(=O)Cc2ccccc2)O3)cc1 | -5.0
C[C@H](CO)N1C[C@H](C)[C@H](CN(C)Cc2ccc(C(=O)Nc3ccccc3N)cc2)Oc2c(NC(=O)C3CCCCC3)cccc2C1=O | -35.6
CC(C)CC#Cc1ccc2c(c1)O[C@@H](CN(C)C(=O)NC1CCCC1)[C@@H](C)CN([C@H](C)CO)S2(=O)=O | -7.1
COc1cccc(S(=O)(=O)N(C)C[C@H]2Oc3ncc(C#CCC(C)C)cc3C(=O)N([C@@H](C)CO)C[C@@H]2C)c1 | -39.4
COc1ccc(C#Cc2cnc3c(c2)C(=O)N([C@@H](C)CO)C[C@H](C)[C@H](CN(C)CC2CCCC2)O3)cc1 | 10.8
CCCNC(=O)N(C)C[C@@H]1Oc2ncc(-c3ccc(C(=O)N(C)C)cc3)cc2C(=O)N([C@H](C)CO)C[C@H]1C | -8.2
Cc1ccc(S(=O)(=O)N(C)C[C@@H]2Oc3cc(-c4cccc(F)c4)ccc3S(=O)(=O)N([C@@H](C)CO)C[C@H]2C)cc1 | 9.0
C[C@H](CO)N1C[C@H](C)[C@@H](CN(C)C(=O)C2CCCCC2)Oc2ncc(-c3ccccc3F)cc2C1=O | 1.4
C[C@@H]1CN([C@H](C)CO)S(=O)(=O)c2ccc(C#Cc3ccc(F)cc3)cc2O[C@H]1CN(C)S(C)(=O)=O | 2.5
CO[C@@H]1CN(C)C(=O)c2ccc(NC(=O)NC(C)C)cc2OC[C@H](C)NC[C@@H]1C | -56.6
C[C@@H]1CN([C@@H](C)CO)C(=O)c2cc(-c3cccc(F)c3)cnc2O[C@@H]1CN(C)S(C)(=O)=O | 1.1
CC(C)CC#Cc1ccc2c(c1)O[C@@H](CN(C)C(=O)NC1CCCC1)[C@@H](C)CN([C@@H](C)CO)S2(=O)=O | -13.6
C[C@H](CO)N1C[C@H](C)[C@H](CN(C)CC2CCOCC2)Oc2cc(C#Cc3cccnc3)ccc2S1(=O)=O | 3.3
C[C@@H]1CN([C@H](C)CO)S(=O)(=O)c2ccc(C#CC3(O)CCCC3)cc2O[C@@H]1CN(C)C(=O)Nc1ccc(F)cc1 | -63.4
CCCC(O)C#Cc1cnc2c(c1)C(=O)N([C@H](C)CO)C[C@H](C)[C@H](CN(C)Cc1ccccc1)O2 (stereo partly drawn) | -6.1
C[C@H](CO)N1C[C@H](C)[C@H](CN(C)C(=O)Cc2ccncc2)Oc2ncc(C#CCN(C)C)cc2C1=O | -6.0
CN1C(=O)c2cc(NC(=O)Cc3cccs3)ccc2OC[C@@H]2O[C@@H](CC(=O)NCC3CCCCC3)CC[C@@H]21 | -195.6
COc1ccc(NC(=O)N(C)C[C@@H]2Oc3ncc(C4=CCCC4)cc3C(=O)N([C@H](C)CO)C[C@H]2C)cc1 | -5.8
CCN(CC)c1ccc(/C=N/NC(=O)c2ccoc2C)c(O)c1 | 49.7*
C[C@@H]1CN([C@@H](C)CO)C(=O)c2cc(C3=CCCCC3)cnc2O[C@@H]1CN(C)Cc1cccc(F)c1 | -1.6
CC(C)c1ccc(S(=O)(=O)Nc2ccc3c(c2)OCO3)cc1 | -97.7
C[C@@H]1CN([C@H](C)CO)C(=O)c2cc(-c3ccncc3)cnc2O[C@H]1CN(C)C(=O)Cc1ccccn1 | 7.8
C[C@@H]1CN([C@H](C)CO)C(=O)c2cc(C3=CCCC3)cnc2O[C@@H]1CN(C)C(=O)C1CCCCC1 | 11.4
SMILES | miR-122 inh
CCC(=O)N1C[C@@H](C)[C@@H](OC)CN(C)C(=O)c2ccc(NS(C)(=O)=O)cc2OC[C@H]1C | -2.4
C[C@H]1CN([C@@H](C)CO)S(=O)(=O)c2ccc(C#CCC3CCCC3)cc2O[C@@H]1CN(C)C(=O)CC1CC1 | -38.0
CC(C)C#Cc1ccc2c(c1)O[C@@H](CN(C)Cc1ccccn1)[C@H](C)CN([C@H](C)CO)S2(=O)=O | 1.9
C/C=C/c1ccc2c(c1)O[C@H](CN(C)Cc1ccccc1)[C@@H](C)CN([C@@H](C)CO)S2(=O)=O | -8.5
C[C@@H]1CN([C@@H](C)CO)C(=O)c2cc(-c3cccc(F)c3)cnc2O[C@@H]1CN(C)C(=O)c1cccc(F)c1 | 4.8
CC(C)C#Cc1cnc2c(c1)C(=O)N([C@@H](C)CO)C[C@H](C)[C@H](CN(C)C(=O)c1ccccc1)O2 | 0.2
CC(C)CC#Cc1ccc2c(c1)O[C@H](CN(C)C(=O)c1cnccn1)[C@H](C)CN([C@H](C)CO)S2(=O)=O | 39.3*
CCS(=O)(=O)Nc1ccc2c(c1)C(=O)N(C)C[C@H](OC)[C@@H](C)CN[C@@H](C)CO2 | -2.7
C[C@H](CO)N1C[C@H](C)[C@@H](CN(C)Cc2ccc(C(F)(F)F)cc2)Oc2ccc(N(C)C)cc2C1=O | -98.0
C[C@@H]1CN([C@H](C)CO)C(=O)c2cc(C#Cc3ccccn3)cnc2O[C@@H]1CN(C)C(=O)c1cnccn1 | 4.8
COc1ccc(OC)c(Nc2nc(N)nc(CCl)n2)c1 | 31.8*
CN1C(=O)c2cc(NC(=O)c3cccc(F)c3)ccc2OC[C@@H]2O[C@@H](CC(=O)O)CC[C@@H]21 | 86.7*
CC(C)CC#Cc1ccc2c(c1)O[C@H](CN(C)C(=O)C1CCOCC1)[C@@H](C)CN([C@@H](C)CO)S2(=O)=O | 19.2
C=CCNC(=S)NNC(=O)Cn1c(-c2ccccc2)cc(=O)n2ncnc12 | 34.0*
O=C(Nc1ccc(Br)c(Cl)c1)c1ccco1 | -143.9
C[C@@H]1CN([C@@H](C)CO)C(=O)c2cc(-c3ccc(F)cc3)cnc2O[C@H]1CN(C)Cc1cccnc1 | 2.3
C[C@H]1CN([C@@H](C)CO)S(=O)(=O)c2ccc(C#CC(C)(C)O)cc2O[C@@H]1CN(C)CC1CC1 | 3.2
CCCC#Cc1ccc2c(c1)O[C@H](CN(C)C(=O)NCCC)[C@H](C)CN([C@@H](C)CO)S2(=O)=O | -10.2
Cc1ccc(-c2cnc3c(c2)C(=O)N([C@@H](C)CO)C[C@H](C)[C@H](CN(C)C(=O)c2ccncc2)O3)cc1 | -0.3
C=CCc1ccccc1OCC(O)CN1CCN(CCN2C(=O)c3cccc4cccc(c34)C2=O)CC1 (stereo not drawn) | 46.5*
C[C@H]1CN([C@@H](C)CO)C(=O)c2cc(-c3cccc(F)c3)cnc2O[C@@H]1CN(C)CC1CCCC1 | 1.6
C[C@H](CO)N1C[C@H](C)[C@@H](CN(C)CC2CCCCC2)OCCCC[C@H](C)Oc2ccc(NC(=O)Nc3cccc4ccccc34)cc2C1=O | 34.0*
CC1CCN(CCc2nc3cc(NC(=O)Nc4ccccc4)ccc3n2C)CC1 | 30.9*
CCCCCCCCCCCCCCCC[n+]1ccccc1 | 49.2*
CC(C)C#Cc1ccc2c(c1)O[C@@H](CN(C)C(=O)CC1CC1)[C@H](C)CN([C@H](C)CO)S2(=O)=O | 2.6
CC(=O)Nc1ccc(NS(=O)(=O)c2ccc3ccccc3c2)cc1 | -105.5
CNC[C@H]1Oc2cc(-c3cccc(F)c3)ccc2S(=O)(=O)N([C@H](C)CO)C[C@@H]1C | 4.1
C[C@H]1CN([C@@H](C)CO)C(=O)c2cc(C#CC3(O)CCCC3)cnc2O[C@H]1CN(C)C(=O)CN(C)C | 4.2
Cc1ccc(S(=O)(=O)N(C)C[C@@H]2Oc3cc(-c4cccc(F)c4)ccc3S(=O)(=O)N([C@H](C)CO)C[C@H]2C)cc1 | 5.8
